We go through 5 molecules from PubChem BioAssay.

Activity calls are given as the source filed them.

A short description of test [1]: small molecules captured by biotinylated probe aFSTL3 – biochemical, small-molecule microarray, fluorescence 635/667, stem cell growth factor project, primary screen (AID 1064).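 Note: measures binding of the biotinylated anti-FSTL3 antibody to printed compounds.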 As to conditions: higher = more signal.
Test [2] can be described thus: binders from COS7 lysate, DM2A8 probe, primary screen, torsin A project, cell lysate, small-molecule microarray, fluorescence 635/667 (AID 1065). To be noted: higher = more signal, COS7 lysate expressing mutant human TOR1A.
The nature of test [3]: small molecules captured by biotinylated probe aFGF2 – biochemical, small-molecule microarray, fluorescence 635/667, stem cell growth factor project, primary screen (AID 1067).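 Note: measures binding of biotinylated aFGF2 protein to printed compounds on slides; z-score merges feature fluorescence and signal-to-noise across triplicate slides.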 To be noted: higher = more signal.
Test [4] in a line: small molecules captured by biotinylated probe aFGF10 – biochemical, small-molecule microarray, fluorescence 635/667, stem cell growth factor project, primary screen (AID 1071).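 Note: score merges 667 nm spot intensity and signal to noise from triplicate slides.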 To be noted: higher = more signal.
Test [5] has as its target Neurogenic locus notch homolog protein 2 (Homo sapiens) (UniProt Q04721). The test can be described thus: small molecules binding Notch2 protein – biochemical, small-molecule microarray, 635 nm fluorescence, stem cell growth factors, primary screen (AID 1073). As to conditions: higher = more signal.
Test [6] concerns the target Pro-neuregulin-1, membrane-bound isoform (Homo sapiens) (UniProt Q02297). Description: small molecules binding neuregulin-1 protein – biochemical, small-molecule microarray, fluorescence 635/667, psychiatric disease protein project, primary screen (AID 1075).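 Note: score combines 667 nm spot fluorescence with signal to noise.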 As to conditions: NRG1 binding, 635 nm fluorescence, higher = more signal.
The test system of test [7] is Neuregulin-1 EGF-like domain. Description: small molecules binding NRG1 EGF domain – biochemical, small-molecule microarray, 635 nm fluorescence, primary screen (AID 1081).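 Note: binding of the protein to compounds printed on small-molecule microarray slides.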 To be noted: higher = more signal.
Test [8] in a line: FRG1 expression reporter modulators in myotubes – cell-based, C2C12 myotubes, firefly/Renilla luciferase, luminescence, FRG1 inhibition for FSHD, primary screen (AID 1084). As to conditions: FRG1 promoter luciferase, higher = more signal, called active from +8 up or from −8 down.
Test [9] can be described thus: small molecules captured by biotinylated probe aFST – biochemical, small-molecule microarray, fluorescence 635/667, stem cell growth factor project, primary screen (AID 1086).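 Note: score merges 667 nm fluorescence with signal-to-noise of each printed compound spot.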 To be noted: higher = more signal.
Test [10] in a line: binders of probe aHhip on microarray, primary screen, stem cell growth factor project, biochemical, small-molecule microarray, fluorescence 635/667 (AID 1087).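 Note: score merges spot fluorescence at 667nm with spot signal to noise ratio.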 As to conditions: higher = more signal.
Test [11] has as its system PRMT1 (protein arginine N-methyltransferase 1). The test can be described thus: small molecules binding arginine methyltransferase PRMT1 – biochemical, small-molecule microarray, 635 nm fluorescence, primary screen (AID 1088).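 Note: binding of Prmt1 protein to compounds spotted on small-molecule microarray slides.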 As to conditions: higher = more signal.
Test [12] can be described thus: growth effects on S. cerevisiae YJM789 – YJM789 clinical isolate, OD600, 24 h, basal, primary screen (AID 1089).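 Note: growth of clinical yeast isolate S. cerevisiae YJM 789 seeded 1000 cells per well; test concentration not given here.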 As to conditions: higher = more signal, called active from +8 up or from −8 down.
A short description of test [13]: S. pombe growth modifiers, basal conditions – strain 972, OD600, 24 h, no modulator, primary screen (AID 1090).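 Note: basal condition with compound alone and no growth modifier present; test concentration not given here.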 To be noted: S. pombe 972 growth, higher = more signal, called active from +8 up or from −8 down.
Test [14] in a line: budding yeast growth modifiers under rapamycin – strain BY4716, OD600, 96 h, primary screen (AID 1091). Note: test concentration not given here. As to conditions: S. cerevisiae BY4716 + rapamycin, higher = more signal, called active from +8 up or from −8 down.
The target in test [15] is Torsin-1A-interacting protein 2 (Homo sapiens) (UniProt Q8NFQ8). Description: small molecules binding lysate-expressed LULL1 – cell lysate, human LULL1 lysate, 635/667 nm fluorescence, primary screen (AID 1092).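 Note: probe is lysate of COS7 cells overexpressing human LULL1; score merges per-feature 667 nm fluorescence with signal-to-noise.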 As to conditions: small-molecule microarray, hLULL1 lysate binding, 635 nm fluorescence; higher = more signal.
Torsin-1A-interacting protein 2 (Homo sapiens), sequence (Q8NFQ8 whole entry, looked up): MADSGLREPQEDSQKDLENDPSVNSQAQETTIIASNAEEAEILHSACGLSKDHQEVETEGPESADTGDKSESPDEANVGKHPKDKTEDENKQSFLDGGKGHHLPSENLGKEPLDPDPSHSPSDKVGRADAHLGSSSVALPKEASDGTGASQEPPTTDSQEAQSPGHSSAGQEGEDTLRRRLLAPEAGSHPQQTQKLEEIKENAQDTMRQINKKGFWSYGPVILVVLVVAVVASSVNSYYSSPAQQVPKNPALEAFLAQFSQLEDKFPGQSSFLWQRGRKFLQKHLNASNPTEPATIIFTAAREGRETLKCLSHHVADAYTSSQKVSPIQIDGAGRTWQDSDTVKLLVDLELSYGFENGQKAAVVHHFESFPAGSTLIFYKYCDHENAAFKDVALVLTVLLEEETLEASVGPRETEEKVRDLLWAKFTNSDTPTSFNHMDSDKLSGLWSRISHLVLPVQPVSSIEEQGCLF
Test [16] in a line: optical density change of DRC41 E. coli – strain DRC41, OD650, 24 h, E. coli filamentation project, primary screen (AID 1093).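 Note: MC1000 strain lacking acrAB efflux and sulA so SOS filamentation is blocked; test concentration not given here.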 To be noted: E. coli DRC41 growth, higher = more signal, called active from +8 up or from −8 down.
Test [17] is described as follows: probe aLefty2 binding to arrayed compounds – biochemical, biotinylated probe, 635/667 nm fluorescence, primary screen (AID 1094).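 Note: score merges spot fluorescence near 667 nm with spot signal-to-noise ratio.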 As to conditions: small-molecule microarray, higher = more signal.
For test [18], the system named is Noggin (protein binding on small-molecule microarray). Description: small molecules binding Noggin protein – biochemical, 635/667 nm fluorescence, primary screen (AID 1095).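 Note: score merges 667 nm feature fluorescence with signal to noise over triplicate slides.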 As to conditions: 635 nm fluorescence, higher = more signal.
Test [19] addresses Neurogenic locus notch homolog protein 3 (Homo sapiens) (UniProt Q9UM47). Description: small molecules binding NOTCH3 protein – biochemical, 635/667 nm fluorescence, primary screen (AID 1096). As to conditions: small-molecule microarray, 635 nm fluorescence, higher = more signal.
Test [20] is described as follows: probe aEGFR binding to arrayed compounds – biochemical, biotinylated probe, 635/667 nm fluorescence, primary screen (AID 1097).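 Note: probe is a biotinylated anti-EGFR antibody binding compounds printed on slides; score combines fluorescence near 667 nm and signal to noise of each spot.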 To be noted: small-molecule microarray, higher = more signal.

Neurogenic locus notch homolog protein 3 (Homo sapiens), sequence (Q9UM47 whole entry, looked up): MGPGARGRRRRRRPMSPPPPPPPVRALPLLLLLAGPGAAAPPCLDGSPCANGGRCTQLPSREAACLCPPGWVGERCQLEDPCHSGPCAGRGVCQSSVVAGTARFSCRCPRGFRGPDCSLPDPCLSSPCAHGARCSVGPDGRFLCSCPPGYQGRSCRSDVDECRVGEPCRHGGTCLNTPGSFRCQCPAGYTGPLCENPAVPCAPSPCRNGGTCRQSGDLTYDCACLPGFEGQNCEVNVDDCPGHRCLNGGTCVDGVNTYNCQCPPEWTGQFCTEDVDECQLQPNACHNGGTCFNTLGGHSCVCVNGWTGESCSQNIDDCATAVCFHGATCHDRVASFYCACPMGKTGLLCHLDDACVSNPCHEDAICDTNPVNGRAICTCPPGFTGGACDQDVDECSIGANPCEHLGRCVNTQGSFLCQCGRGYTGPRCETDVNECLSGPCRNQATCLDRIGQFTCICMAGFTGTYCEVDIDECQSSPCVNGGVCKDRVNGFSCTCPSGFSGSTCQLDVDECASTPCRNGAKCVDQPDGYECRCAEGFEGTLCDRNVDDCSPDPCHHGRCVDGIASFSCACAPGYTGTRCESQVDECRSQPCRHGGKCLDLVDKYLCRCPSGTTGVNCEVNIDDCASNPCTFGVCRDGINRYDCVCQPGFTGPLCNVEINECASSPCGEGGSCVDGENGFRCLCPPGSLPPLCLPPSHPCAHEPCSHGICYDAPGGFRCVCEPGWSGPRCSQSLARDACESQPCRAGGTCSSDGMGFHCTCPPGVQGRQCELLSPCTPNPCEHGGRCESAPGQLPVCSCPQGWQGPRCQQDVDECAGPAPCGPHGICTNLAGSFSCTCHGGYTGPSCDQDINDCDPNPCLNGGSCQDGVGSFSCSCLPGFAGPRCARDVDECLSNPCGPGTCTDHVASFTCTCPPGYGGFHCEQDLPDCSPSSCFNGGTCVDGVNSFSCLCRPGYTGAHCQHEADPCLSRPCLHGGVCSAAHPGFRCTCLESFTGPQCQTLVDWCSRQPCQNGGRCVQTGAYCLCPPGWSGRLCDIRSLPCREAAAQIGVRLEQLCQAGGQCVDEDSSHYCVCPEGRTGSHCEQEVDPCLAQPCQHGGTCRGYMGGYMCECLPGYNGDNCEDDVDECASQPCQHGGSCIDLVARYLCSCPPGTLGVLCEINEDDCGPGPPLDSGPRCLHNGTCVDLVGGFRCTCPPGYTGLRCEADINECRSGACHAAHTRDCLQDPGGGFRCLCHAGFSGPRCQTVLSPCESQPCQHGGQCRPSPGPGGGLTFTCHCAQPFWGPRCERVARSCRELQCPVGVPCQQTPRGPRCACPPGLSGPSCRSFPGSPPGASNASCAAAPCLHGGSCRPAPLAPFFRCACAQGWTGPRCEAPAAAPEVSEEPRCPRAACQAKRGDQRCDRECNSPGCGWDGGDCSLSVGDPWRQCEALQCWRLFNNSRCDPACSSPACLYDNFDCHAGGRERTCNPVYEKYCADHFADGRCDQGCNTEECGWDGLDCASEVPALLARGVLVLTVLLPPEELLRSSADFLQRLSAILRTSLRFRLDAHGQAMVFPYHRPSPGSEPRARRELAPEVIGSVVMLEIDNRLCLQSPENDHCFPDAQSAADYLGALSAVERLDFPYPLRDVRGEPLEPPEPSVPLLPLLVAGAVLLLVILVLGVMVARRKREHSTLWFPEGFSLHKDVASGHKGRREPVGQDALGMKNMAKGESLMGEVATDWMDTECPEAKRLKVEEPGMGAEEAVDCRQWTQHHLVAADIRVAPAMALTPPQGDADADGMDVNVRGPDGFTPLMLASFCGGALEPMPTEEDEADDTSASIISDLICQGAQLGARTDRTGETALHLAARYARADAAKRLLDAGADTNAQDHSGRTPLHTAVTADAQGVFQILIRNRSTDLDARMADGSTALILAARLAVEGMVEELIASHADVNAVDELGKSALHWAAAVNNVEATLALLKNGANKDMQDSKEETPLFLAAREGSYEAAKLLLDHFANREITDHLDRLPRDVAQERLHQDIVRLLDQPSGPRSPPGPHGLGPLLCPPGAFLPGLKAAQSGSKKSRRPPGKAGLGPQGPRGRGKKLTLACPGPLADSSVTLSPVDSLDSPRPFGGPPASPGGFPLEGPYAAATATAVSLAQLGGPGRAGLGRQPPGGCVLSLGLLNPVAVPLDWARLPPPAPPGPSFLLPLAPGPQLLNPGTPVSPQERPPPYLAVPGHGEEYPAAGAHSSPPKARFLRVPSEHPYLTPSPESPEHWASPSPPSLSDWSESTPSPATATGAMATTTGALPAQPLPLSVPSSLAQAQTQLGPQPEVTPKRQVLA
Pro-neuregulin-1, membrane-bound isoform (Homo sapiens), sequence (Q02297 whole entry, looked up, the tested form may be a part, canonical isoform): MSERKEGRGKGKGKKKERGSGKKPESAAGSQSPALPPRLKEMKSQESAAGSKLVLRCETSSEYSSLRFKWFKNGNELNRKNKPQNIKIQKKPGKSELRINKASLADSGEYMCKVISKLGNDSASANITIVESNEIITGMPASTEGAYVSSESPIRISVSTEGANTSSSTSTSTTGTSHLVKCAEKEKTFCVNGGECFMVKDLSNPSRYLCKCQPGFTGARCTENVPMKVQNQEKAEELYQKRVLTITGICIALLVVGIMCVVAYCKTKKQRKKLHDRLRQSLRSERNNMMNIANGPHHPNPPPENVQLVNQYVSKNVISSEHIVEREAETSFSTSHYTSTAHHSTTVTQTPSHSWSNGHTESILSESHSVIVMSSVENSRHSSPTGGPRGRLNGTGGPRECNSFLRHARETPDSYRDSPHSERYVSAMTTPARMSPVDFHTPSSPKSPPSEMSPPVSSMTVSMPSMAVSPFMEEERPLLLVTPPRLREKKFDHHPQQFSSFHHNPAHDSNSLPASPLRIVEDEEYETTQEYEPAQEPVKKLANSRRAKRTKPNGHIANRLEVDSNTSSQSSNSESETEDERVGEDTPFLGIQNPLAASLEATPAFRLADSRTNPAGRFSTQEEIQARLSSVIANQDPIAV

For `CC(C)C[C@@H]1NC(=O)[C@@H]2C[C@H](C(=O)NCCCCCC[N+](C)(C)C)[C@H](c3cccc(OCCO)c3)N2C1=O`, the composite z-score is 0.222 in [1]; 0.0263 in [2]; -0.145 in test [3]; -0.289 in [4]; 0.114 in test [5]; 1.06 in test [6]. In addition, the composite z-score was 1.18 in test [7]; -0.304 in [9]; -0.126 in [10]; 1.58 in test [11]; 3.23 in [15]; -0.135 in test [17]. Further, the composite z-score was -0.143 in test [18], 0.766 in test [19] and -0.0572 in test [20]. Moreover, the z-score in test [8] is 2.84 (inactive); in [12] it was -0.632 (inactive); in [13] it was 0.806 (inactive); in [14], 0.24 (inactive); in test [16], -0.209 (inactive).

Consider `[N-]=[N+]=Nc1ccccc1C[C@@]1(C(=O)O)N=C(c2ccc(OCCCO)cc2)O[C@@H]1c1ccccc1N=[N+]=[N-]`, for which the composite z-score stood at 0.943 in [1]; 0.211 in test [2]; 0.0171 in [3]; 0.325 in test [4]; 1.37 in test [5]; 1.95 in test [6]. For the same molecule, the composite z-score in test [7] is 1.21; in test [9], 1.36; in test [10] it was -0.283; in test [11], 1.39; in test [15], 3.04; in [17], 0.255. Besides, the composite z-score in [18] was -0.414; in [19] it was 1.09; in test [20], 0.0998. Besides, the z-score in test [8] is -0.22 (inactive); in test [12], -1.05 (inactive); in test [13], -0.613 (inactive); in test [14], -1.67 (inactive); in [16] it was -0.679 (inactive).

Take `C=C(COC)C(=O)CC[C@H](OC(C)=O)c1ccc(OCCO)cc1`: the composite z-score in test [1] is -0.198; in test [2], -0.722; in test [3], -0.0533; in test [4] it was 1.21; in test [5] it was -0.189; in test [6], -0.0732. The composite z-score in test [7] was 1.1; in test [9] it was 0.375; in test [10] it was -0.191; in test [11], 1.44; in test [15] it was -0.451; in test [17], -0.211. The composite z-score in test [18] is 1.93; in test [19], 0.711; in test [20], -0.0387. Further, the z-score in test [8] was 1.08 (inactive); in [12], 0.389 (inactive); in test [13], -2.5 (inactive); in [14], -1.06 (inactive); in test [16] it was 1.39 (inactive).

With `CN1C(=O)C2C=CC(C(O)c3cc(C(F)(F)F)cc(C(F)(F)F)c3)N(NC(=O)OC(C)(C)C)C2C1=O` (stereo not given), the composite z-score in [1] is 0.153; in test [2], 0.324; in test [3], -0.0169; in [4], 0.577; in [5] it was 1.67; in [6], 2.01. Moreover, the composite z-score is 1.03 in test [7]; 1.52 in test [9]; -0.0296 in test [10]; 1.56 in test [11]; 3.61 in test [15]; 0.322 in [17]. The composite z-score amounted to 0.421 in test [18], 0.995 in test [19] and 0.0169 in test [20]. For the same molecule, the z-score in test [8] was 1.07 (inactive); in test [12], -0.403 (inactive); in [13] it was -0.983 (inactive); in test [14], -0.314 (inactive); in test [16], -0.0262 (inactive).

With `CC1(C)C(=O)C(c2ccccc2)=C2CN3C(=O)N(CCc4ccccc4)C(=O)C3(Cc3ccc(F)cc3)C=C21` (stereo not given), the composite z-score in [1] was 0.817; in test [2], -0.339; in test [3], 0.248; in [4], 0.173; in test [5] it was 1.47; in test [6], 0.536. For the same molecule, the composite z-score in [7] was 0.631; in test [9], 1.58; in test [10] it was 0.0818; in test [11] it was -0.203; in test [15] it was 2.52; in test [17] it was 0.428. Further, the composite z-score in [18] was -0.459; in [19], 0.337; in [20], 0.133. The z-score was 0.927 (inactive) in test [8]; 0.54 (inactive) in test [12]; 0.921 (inactive) in test [13]; 6.84 (inactive) in [14]; -2 (inactive) in test [16].
